Drawing on PubChem BioAssay (NCATS), this text covers activity, negative = cell killing and Potency for 25 compounds.

Values joined by “and” are separate entries in the source; they are usually repeats but may differ in a detail not shown here. Identical values can stand only once. Inconclusive results are not listed. Values without a mark were called inactive. Active and inactive are the calls of the source. Calls follow the shape of the dose curve; as a rule, active = well fitted inhibition curve with a large enough effect; inconclusive = small, poorly fitted or top-dose-only effect; inactive = flat fitted curve, though single readings scatter.

Assay [1] is described as follows: Drug repurposing screens with cells derived from glioblastoma tumor samples (AID 1345199). Also: nearly all actives have a fitted effect of over 40% in size. Particulars: GBM patient neurospheres viability, ATP luminescence, 48 h. An outline of the steps: (§1)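 Four patient lines of CD133+ GBM neurospheres were screened at several concentrations; hits were retested in those lines plus three slower-growing GBM lines, using 48-hour treatment and ATP-based viability.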

In the next assay the test system is astro (control astrocytes). The assay is described as above. The note with it: viability, ATP luminescence, 48 h; series mostly up to 45.9 µM. An outline of the steps: as §1
The mark [2] stands for this setting: at 45.9 µM (top of the series), tumour line B.
The mark [3] stands for this setting: at 45.9 µM (top of the series), tumour line D.
The mark [4] stands for this setting: at 46.1 µM (top of the series), tumour line C.
[5] abbreviates: at 46 µM (top of the series), tumour line A.
% is scaled to controls: 0 for no effect and ±100 for the full control effect; potency is read from the fitted curve at half-maximal effect.

For `Cc1ccc(/C=N/n2c(-c3ccccc3)csc2=S)cc1`, the activity, negative = cell killing is -0.779% in assay [1] (setting [2]), -6.23% in assay [1] (setting [3]) and -16.1% in assay [1] (setting [4]). In assay [1] (tumour line A), the Potency was 17.8 µM (active). Further, in the assay on astro, the Potency entry was “inactive”.

On to `CC(=O)Oc1ccc(C2(c3ccc(OC(C)=O)cc3)Oc3ccccc3NC2=O)cc1`, for which the activity, negative = cell killing in assay [1] (setting [2]) is -28.4%. Moreover, the Potency in assay [1] (tumour line A) is 22.4 µM (active).

Consider `O=C1CC[C@H](C(=O)N2CCCCC2)N1`, for which the activity, negative = cell killing in assay [1] (setting [2]) was 5.57%; in assay [1] (setting [3]), 0.144%; in assay [1] (setting [5]) it was -19.7%; in assay [1] (setting [4]) it was 1.57%. In addition, the Potency entry in the assay with astro was “inactive”.

`CCOC(=O)NNc1ccc(N(CC)CC(C)O)nn1` (stereo unspecified): the activity, negative = cell killing in assay [1] (setting [2]) was -1.62%; in assay [1] (setting [3]) it was -9.84%; in assay [1] (setting [5]), -25.2%; in assay [1] (setting [4]), 10.8%. Besides, the Potency entry in the assay with astro is “inactive”.

Take `CC(C(=O)O)c1ccc(/C=C2\CCCCC2=O)cc1` (stereo unspecified): the activity, negative = cell killing was -2.39% in assay [1] (setting [2]), -17% in assay [1] (setting [3]), -27.9% in assay [1] (setting [5]) and 3.8% in assay [1] (setting [4]). Also, the Potency entry in the assay with astro is “inactive”.

Take `O=C(O)CNC(=O)CNC(=O)CNC(=O)CSC(=O)c1ccccc1`: the activity, negative = cell killing in assay [1] (setting [2]) was 2.75%; in assay [1] (setting [3]) it was -4.9%; in assay [1] (setting [5]) it was -23.1%; in assay [1] (setting [4]), -10.1%. The Potency entry in the assay with astro was “inactive”.

In the case of `CN1CCCN(C(c2ccccc2)c2ccc(Cl)cc2)CC1` (stereo unspecified), in assay [1] (setting [4]), the activity, negative = cell killing is -12.3%. Also, the Potency in assay [1] (tumour line A) was 4.47 µM (active); in assay [1] (tumour line B) it was 35.5 µM (active); in assay [1] (tumour line D), 20 µM (active).

As for `CC(C)(C)C(=O)OCOC(=O)C1N2C(=O)CC2S(=O)(=O)C1(C)C` (stereo unspecified), the activity, negative = cell killing is -8.27% in assay [1] (setting [2]), -8.54% in assay [1] (setting [3]), -19.2% in assay [1] (setting [5]) and -11.5% in assay [1] (setting [4]). For the same compound, in the assay with astro, the Potency result is “inactive”.

As to `CC(C)=CCC/C(C)=C/CC/C(C)=C/CCC(=O)OC/C=C(\C)CCC=C(C)C`, the results for the activity, negative = cell killing in assay [1] (setting [2]), in assay [1] (setting [3]) and in assay [1] (setting [4]) were -1.59%, -0.887% and -6.49%, respectively. For the same compound, the Potency in assay [1] (tumour line A) is 35.5 µM (active). In addition, the Potency entry in the assay with astro was “inactive”.

`O=P(O)(O)OCC(O)CO` (stereo unspecified): the activity, negative = cell killing in assay [1] (setting [2]) is -9.32%; in assay [1] (setting [3]), 5.18%; in assay [1] (setting [5]) it was -22.7%; in assay [1] (setting [4]) it was -0.918%. Also, the Potency entry in the assay with astro was “inactive”.

On to `CN1C(=O)CC(C)(c2ccccc2)C1=O` (stereo unspecified), for which the activity, negative = cell killing in assay [1] (setting [2]) is -1.54%; in assay [1] (setting [3]), 0.352%; in assay [1] (setting [5]), -33.9%; in assay [1] (setting [4]) it was -2.82%. The Potency result with astro is “inactive”.

Consider `N[C@@H](Cc1cc(I)c(O)c(I)c1)C(=O)O`, for which the activity, negative = cell killing was 3.22% in assay [1] (setting [2]), 2.54% in assay [1] (setting [3]), 14.8% in assay [1] (setting [5]) and 3.63% in assay [1] (setting [4]). In addition, the Potency result in the assay with astro was “inactive”.

Consider `COc1ccccc1OCC1CNC(=O)O1` (stereo unspecified), for which the activity, negative = cell killing in assay [1] (setting [2]) is -0.636%; in assay [1] (setting [3]) it was -0.575%; in assay [1] (setting [5]) it was -28.8%; in assay [1] (setting [4]) it was 4.79%. For the same compound, in the assay with astro, the Potency entry was “inactive”.

Consider `CCOC(=O)OCC/C(SC(=O)OCC)=C(\C)N(C=O)Cc1cnc(C)nc1N`, for which the activity, negative = cell killing in assay [1] (setting [2]) was -4.41%; in assay [1] (setting [3]) it was -10.3%; in assay [1] (setting [5]) it was -26%; in assay [1] (setting [4]), -10.1%. Also, in the assay with astro, the Potency result was “inactive”.

Turning to `O=C(O)c1ccccc1Nc1cc(Cl)ccc1C(=O)O`, the activity, negative = cell killing in assay [1] (setting [2]) is -6.14%; in assay [1] (setting [3]), -11.1%; in assay [1] (setting [5]) it was -27.3%; in assay [1] (setting [4]), 1.8%. Besides, in the assay with astro, the Potency result was “inactive”.

Take `CC(C)(C)C(O)/C=C/c1ccc2c(c1)OCO2` (stereo unspecified): the activity, negative = cell killing was -14.2% in assay [1] (setting [2]), -29.5% in assay [1] (setting [3]) and 10.3% in assay [1] (setting [4]). The Potency in assay [1] (tumour line A) was 15.8 µM (active). The Potency result with astro is “inactive”.

`OC(CCCN1CCCCC1)(c1ccccc1)c1ccccc1`: the results for the activity, negative = cell killing in assay [1] (setting [2]), in assay [1] (setting [3]) and in assay [1] (setting [4]) were 9.15%, -27.2% and -3.12%, respectively. Further, the Potency in assay [1] (tumour line A) was 11.2 µM (active). In addition, the Potency result in the assay with astro was “inactive”.

As to `O=C(Nc1ccc(S(=O)(=O)N2CCOCC2)cc1)c1cc(Cl)ccc1NS(=O)(=O)c1ccc(Cl)s1`, the activity, negative = cell killing in assay [1] (setting [2]) is -15.3%. Moreover, the Potency is 6.31 µM (active) in assay [1] (tumour line A), 25.9 µM (active) in assay [1] (tumour line C), 15.8 µM (active) in assay [1] (tumour line D) and 31.6 µM (active) in the assay with astro.

For the compound `C1N2CN3CN1CN(C2)C3`, the activity, negative = cell killing was -5.59% in assay [1] (setting [2]), -12.9% in assay [1] (setting [3]), -29.1% in assay [1] (setting [5]) and 5.12% in assay [1] (setting [4]). In addition, the Potency entry with astro was “inactive”.

On to `CC(C)(C)c1nnc(NS(=O)(=O)c2ccccc2)s1`, for which the activity, negative = cell killing in assay [1] (setting [2]) was -2.48%; in assay [1] (setting [3]) it was -22.3%; in assay [1] (setting [5]), -25.7%; in assay [1] (setting [4]), -15.6%. In addition, the Potency entry in the assay with astro was “inactive”.

For `CN1CCC(=C2c3ccccc3CCc3cccnc32)CC1`, the activity, negative = cell killing in assay [1] (setting [2]) is -11.9%; in assay [1] (setting [3]), -28.7%; in assay [1] (setting [4]), -24%. Further, the Potency in assay [1] (tumour line A) is 11.2 µM (active). Further, in the assay on astro, the Potency result was “inactive”.

Take `OCCCc1ccccc1`: the activity, negative = cell killing was -21.4% in assay [1] (setting [2]), -9.24% in assay [1] (setting [3]), -22.3% in assay [1] (setting [5]) and 2.38% in assay [1] (setting [4]). Moreover, the Potency entry in the assay with astro was “inactive”.

Turning to `CO/N=C(/C(=O)N[C@@H]1C(=O)N2C(C(=O)O)=C(Cn3nnc(C)n3)CS[C@H]12)c1csc(N)n1`, the activity, negative = cell killing in assay [1] (setting [2]) is -1.74%; in assay [1] (setting [3]), 2.54%; in assay [1] (setting [5]), -14.3%; in assay [1] (setting [4]), 9.89%. For the same compound, the Potency entry with astro was “inactive”.

For `CN(C)C(=O)CNC(=O)Cc1ccccc1`, the activity, negative = cell killing is -9.58% in assay [1] (setting [2]), -2.49% in assay [1] (setting [3]), -22.3% in assay [1] (setting [5]) and 4.09% in assay [1] (setting [4]). In addition, in the assay on astro, the Potency result is “inactive”.

In the case of `C[N+](C)(C)CCO`, the activity, negative = cell killing in assay [1] (setting [2]) is -20.6% and -4.58%; in assay [1] (setting [3]) it was -15.3% and -5.56%; in assay [1] (setting [5]), -28.3% and -25.4%; in assay [1] (setting [4]), 20.9% and 13.7%. In the assay on astro, the Potency result is “inactive”.
